# Test results from PubChem BioAssay (Tox21).
# Where “and” joins values, the source holds several entries; their conditions need not be identical. Identical values can stand only once. Records with an inconclusive call do not appear. Where a call stands in place of a potency, no number is given. The source holds several records for some structures; these can differ, active in one and inactive in another. Calls of active or inactive are those of the source. Unless noted, the call rests on the fitted dose curve; in most records, active means well fitted curve in the direction sought with a large enough effect in the repeat runs; inconclusive means weak or mixed curves; inactive means no such curve, though single readings can be large; an effect the other way counts as inactive or inconclusive.
# Assays:
# [1] = qHTS assay to identify small molecule antagonists of the estrogen related receptor (ERR) signaling pathway from Tox21 library - cell viability counter screen (AID 1224834); further: nearly all actives have a fitted effect of over 30% in size; further: potency means the concentration at half of the fitted maximal effect
# Procedure, shortened: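 ERR cells, 2,000/well; 6 h settle at 37 C/5% CO2; pin-tool compound transfer in DMSO; 17.5 h at 37 C; CellTiter-Fluor, 30 min; fluorescence intensity.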
# [2] = biological target: Luciferin 4-monooxygenase (Photinus pyralis) (UniProt P08659); experiment: qHTS assay to identify small molecule inhibitors of firefly luciferase (AID 1224835); further: nearly all actives have a fitted effect of over 25% in size; further: potency means the concentration at half of the fitted maximal effect
# Procedure, shortened: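 Biochemical qHTS: compounds run as interplate titrations against purified firefly enzyme, with D-luciferin and ATP each at its KM concentration. Light output recorded by CCD imaging.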
# [3] = qHTS assay to identify small molecule agonists of the constitutive androstane receptor (CAR) signaling pathway - cell viability counter screen (AID 1224836); further: nearly all actives have a fitted effect of over 45% in size; further: potency means the concentration at half of the fitted maximal effect
# Procedure, shortened: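 Cells were seeded and incubated 4 hrs. Compounds were added across 15 concentrations together with PK11195 at 0.75 uM final. Plates were incubated 23 hrs at 37 C. CellTiter-Fluor was added and fluorescence measured.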
# [4] = qHTS assay to identify small molecule antagonists of the constitutive androstane receptor (CAR) signaling pathway - cell viability counter screen (AID 1224837); further: nearly all actives have a fitted effect of over 45% in size; further: potency means the concentration at half of the fitted maximal effect
# Procedure, shortened: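 Viability was measured with CellTiter-Fluor in a HepG2 line carrying stably transfected hCAR and a CYP2B6-2.2kb construct. Cells were exposed for 23 hr at 37 C to 15 compound concentrations with 50 nM CITCO as agonist.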
# [5] = biological target: Nuclear receptor subfamily 1 group I member 3 (Homo sapiens) (UniProt Q14994); experiment: qHTS assay to identify small molecule antagonists of the constitutive androstane receptor (CAR) signaling pathway (AID 1224838);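 further: HepG2 cells stably expressing hCAR with CYP2B6 luciferase reporter stimulated by CITCO; nearly all actives have a fitted effect of over 40% in size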; further: potency means the concentration at half of the fitted maximal effect
# Procedure, shortened: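 Antagonist mode used CITCO at a final 50 nM to activate CAR in human hepatoma HepG2 cells carrying stable hCAR and a 2.2 kb CYP2B6 promoter-luciferase construct. Compounds were tested at 15 concentrations over 24 h, with luminescence as the end point.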
# [6] = biological target: Nuclear receptor subfamily 1 group I member 3 (Homo sapiens) (UniProt Q14994); experiment: qHTS assay to identify small molecule agonists of the constitutive androstane receptor (CAR) signaling pathway (AID 1224839); further: nearly all actives have a fitted effect of over 15% in size; further: potency means the concentration at half of the fitted maximal effect
# Procedure, shortened: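 Cells were plated and incubated 4 hrs, then dosed with compounds at 15 concentrations. PK11195 was added to 0.75 uM final. After 24 hrs at 37 C, luciferase luminescence was measured.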
# [7] = qHTS assay to identify small molecule antagonists of the estrogen related receptor signaling pathway with the pleiotropic PPARgamma coactivator (PGC) from Tox21 10K library (AID 1224841; call rule not given here; further: actives are mostly falling curves and most rising ones were filed inactive; nearly all actives have a fitted effect of over 50% in size; further: potency means the concentration at half of the fitted maximal effect)
# Procedure, shortened: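 Steps: plate 2,000 PGC/ERR cells per well; incubate 6 h at 37 C with 5% CO2; transfer compounds from DMSO stocks by pin tool; incubate 18 h at 37 C; add One-Glo; measure luminescence 30 min later.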
# [8] = qHTS assay to identify small molecule agonists of the estrogen related receptor signaling pathway with the pleiotropic PPARgamma coactivator (PGC) from Tox21 10K library (AID 1224842); further: nearly all actives have a fitted effect of over 15% in size; further: potency means the concentration at half of the fitted maximal effect
# Procedure, shortened: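 PGC/ERR reporter cell line, 2,000 cells per well, incubated 6 h at 37 C before 23 nL compound in DMSO was added. After 18 h at 37 C, One-Glo luminescence read following 30 min at room temperature.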
# [9] = biological target: Thyrotropin receptor (Homo sapiens) (UniProt P16473); experiment: qHTS assay to identify small molecule agonists of the thyroid stimulating hormone receptor (TSHR) signaling pathway (AID 1224843; calls by dose curve; further: nearly all actives have a fitted effect of over 45% in size; further: potency means the concentration at half of the fitted maximal effect)
# Procedure, shortened: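 Agonist-mode screen: TSHR HEK293 cells received test chemicals for half an hour at room temperature, then HTRF cAMP detection reagents for one hour prior to fluorescence measurement. Each chemical ran as a 15-concentration series, triplicated.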
# [10] = qHTS assay to identify small molecule agonists of the hypoxia (HIF-1) signaling pathway - cell viability counter screen (AID 1224844; calls by dose curve; further: nearly all actives have a fitted effect of over 50% in size; further: potency means the concentration at half of the fitted maximal effect)
# Procedure, shortened: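 Cytotoxicity was measured in parallel with the HRE-driven beta-lactamase readout: after 17 hrs of compound exposure at 37C, HRE-bla ME-180 cells received CellTiter-Glo and luminescence was recorded 30 min later.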
# [11] = qHTS assay to identify small molecule antagonists of the estrogen related receptor (ERR) signaling pathway from Tox21 library (AID 1224848); further: nearly all actives have a fitted effect of over 50% in size; further: potency means the concentration at half of the fitted maximal effect
# Procedure, shortened: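 Quantitative high-throughput format: ERR reporter cells (2,000/well) pre-incubated 6 h, treated 18 h at 37 C with compounds in DMSO alongside positive and negative controls, then read by ONE-Glo luminescence.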
# [12] = qHTS assay to identify small molecule agonists of the estrogen related receptor (ERR) signaling pathway from Tox21 library (AID 1224849; calls by dose curve; further: nearly all actives have a fitted effect of over 15% in size); conditions: ERR reporter cell line, ONE-Glo luciferase, 18 h
# Procedure, shortened: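 Cells carrying the ERR reporter were plated and allowed to settle for 6 h, exposed to library compounds for 18 h at 37 C, then lysed with ONE-Glo and luminescence measured.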
# [13] = qHTS RealTime-Glo MT Cell Viability Assay in HepG2 cells - 24 hour (AID 1224867); further: nearly all actives have a fitted effect of over 50% in size; further: potency means the concentration at half of the fitted maximal effect
# Procedure, shortened: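 Luminescence read-out: viable HepG2 cells reduce a prosubstrate to a NanoLuc substrate, giving a signal proportional to live cell number. Reads taken at 0, 8, 16, 24, 32 and 40 h of compound exposure at 37 C.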
# [14] = A CellTox Green Cytotoxicity Assay to monitor cytotoxicity in HEK293 cells - 0 hour (AID 1224869); further: nearly all actives have a fitted effect of over 50% in size
# Procedure, shortened: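 Cells (HEK293, 600/well) and dye reagent are dispensed together. After 5 h at 37 C, 23 nL compound is pinned in. Plates stay at 37 C for 40 h with fluorescence read at 0h, 8h, 16h, 24h, 32h and 40h.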
# [15] = qHTS assay to identify small molecule antagonists of the estrogen related receptor signaling pathway with the pleiotropic PPARgamma coactivator (PGC) from Tox21 10K library - cell viability counter screen (AID 1224840; active means well fitted cell-killing curve with a large enough effect in the repeat runs, not every such curve was filed as active; further: nearly all actives have a fitted effect of over 40% in size; further: potency means the concentration at half of the fitted maximal effect)
# Procedure, shortened: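 Multiplexed viability counter screen in the PGC/ERR cell line: cells treated with DMSO-dissolved compounds for 17.5 hours at 37 C, then viability measured as CellTiter-Fluor fluorescence.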
# [16] = qHTS assay to identify small molecule agonists of H2AX (AID 1224845; active means well fitted activation curve with a large enough effect in the signal ratio in the repeat runs, not every such curve was filed as active; the % refers to the signal ratio)
# Procedure, shortened: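 Wild-type CHO-K1 cells, plated overnight, exposed 3hr at 37C to 15 concentrations (0.76% DMSO final). Lysed, then HTRF anti-pH2AX (S139) cryptate and anti-H2AX-d2 antibodies, 24 hr room temperature; 665/620 nm emission read.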
# [17] = qHTS assay to identify small molecule agonists of the hypoxia (HIF-1) signaling pathway (AID 1224846; active means well fitted activation curve with a large enough effect in the signal ratio in the repeat runs, not every such curve was filed as active; the % refers to the signal ratio)
# Procedure, shortened: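 Compounds from the Tox21 10K library, dissolved in DMSO, are tested for induction of a hypoxia response element–controlled beta-lactamase reporter in ME-180 cells. Exposure lasts 17 hrs at 37C after a 5 hr settling period, followed by CCF4-AM FRET substrate.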
# [18] = qHTS assay to identify small molecule agonists of H2AX - cell viability counter screen (AID 1224847; calls by dose curve; further: nearly all actives have a fitted effect of over 30% in size; further: potency means the concentration at half of the fitted maximal effect)
# Procedure, shortened: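 Cytotoxicity counter screen in wild-type CHO-K1 cells: a 3 hr compound treatment at 37C across 15 concentrations, followed by CellTiter-Glo luminescence to gauge viable cells.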
# [19] = qHTS RealTime-Glo MT Cell Viability Assay in HEK293 cells - 32 hour (AID 1224868); further: nearly all actives have a fitted effect of over 50% in size; further: potency means the concentration at half of the fitted maximal effect
# Procedure, shortened: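 Nonlytic real-time viability readout: viable cells convert prosubstrate to NanoLuc substrate, giving luminescence proportional to live cell number. HEK293, 600 cells/well, compound added after 5 h, continuous culture at 37 C.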
# Luciferin 4-monooxygenase (Photinus pyralis), sequence (P08659 whole entry, looked up): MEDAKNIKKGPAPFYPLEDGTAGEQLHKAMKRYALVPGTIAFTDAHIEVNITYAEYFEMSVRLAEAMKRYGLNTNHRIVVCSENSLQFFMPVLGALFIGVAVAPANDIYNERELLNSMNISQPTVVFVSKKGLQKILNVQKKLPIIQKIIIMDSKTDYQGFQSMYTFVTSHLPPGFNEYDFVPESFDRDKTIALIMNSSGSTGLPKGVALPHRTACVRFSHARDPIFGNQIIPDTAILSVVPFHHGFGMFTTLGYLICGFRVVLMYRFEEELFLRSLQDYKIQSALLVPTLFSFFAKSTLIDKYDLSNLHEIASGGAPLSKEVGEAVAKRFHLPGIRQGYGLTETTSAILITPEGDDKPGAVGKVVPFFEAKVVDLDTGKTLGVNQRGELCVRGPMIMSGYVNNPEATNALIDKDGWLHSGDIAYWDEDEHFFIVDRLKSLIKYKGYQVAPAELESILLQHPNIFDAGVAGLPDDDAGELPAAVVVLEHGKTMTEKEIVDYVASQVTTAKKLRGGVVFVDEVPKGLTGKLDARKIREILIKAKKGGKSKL
# Nuclear receptor subfamily 1 group I member 3 (Homo sapiens), sequence (Q14994 whole entry, looked up): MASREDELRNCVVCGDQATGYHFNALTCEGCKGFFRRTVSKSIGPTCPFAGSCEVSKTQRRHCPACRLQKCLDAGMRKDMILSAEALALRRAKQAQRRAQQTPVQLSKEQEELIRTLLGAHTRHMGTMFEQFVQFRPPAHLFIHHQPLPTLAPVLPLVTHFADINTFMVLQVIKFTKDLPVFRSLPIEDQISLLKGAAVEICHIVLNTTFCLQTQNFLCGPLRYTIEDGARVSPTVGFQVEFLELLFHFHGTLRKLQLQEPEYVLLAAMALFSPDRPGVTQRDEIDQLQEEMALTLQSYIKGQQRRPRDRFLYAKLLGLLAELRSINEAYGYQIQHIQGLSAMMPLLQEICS
# Thyrotropin receptor (Homo sapiens), sequence (P16473 whole entry, looked up): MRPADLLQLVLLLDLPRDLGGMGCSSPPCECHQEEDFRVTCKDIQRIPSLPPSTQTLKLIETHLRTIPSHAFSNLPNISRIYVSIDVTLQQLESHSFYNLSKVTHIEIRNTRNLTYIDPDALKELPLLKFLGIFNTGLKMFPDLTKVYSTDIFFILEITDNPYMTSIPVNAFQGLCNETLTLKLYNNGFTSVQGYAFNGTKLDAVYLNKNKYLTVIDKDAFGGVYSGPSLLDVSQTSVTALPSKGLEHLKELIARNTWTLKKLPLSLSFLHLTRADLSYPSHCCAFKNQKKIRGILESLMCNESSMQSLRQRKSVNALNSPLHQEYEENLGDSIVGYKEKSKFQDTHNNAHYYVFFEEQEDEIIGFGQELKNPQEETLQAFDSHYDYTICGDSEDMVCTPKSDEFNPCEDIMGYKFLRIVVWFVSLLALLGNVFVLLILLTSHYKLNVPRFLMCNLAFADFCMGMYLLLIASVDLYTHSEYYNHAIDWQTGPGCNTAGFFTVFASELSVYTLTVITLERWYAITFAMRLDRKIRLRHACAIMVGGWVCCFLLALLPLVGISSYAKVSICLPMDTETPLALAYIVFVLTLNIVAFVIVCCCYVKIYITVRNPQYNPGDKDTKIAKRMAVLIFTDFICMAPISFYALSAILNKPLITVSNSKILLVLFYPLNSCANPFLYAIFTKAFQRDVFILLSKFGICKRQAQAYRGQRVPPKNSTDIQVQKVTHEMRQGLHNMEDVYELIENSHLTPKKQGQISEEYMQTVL
SMILES,Potency [1],Potency [2],Potency [3],Potency [4],Potency [5],Potency [6],Potency [7],Potency [8],Potency [9],Potency [10],Potency [11],"activity change, positive = activation ([12]; at 42.5 µM (top of the series))",Potency [13],Potency [14],Potency [15],outcome [16],Potency [17],Potency [18],"activity change, positive = activation ([12]; at 92.4 µM (top of the series))",Potency [19]
COc1cccc2c1C(=O)c1c(O)c3c(c(O)c1C2=O)C[C@@](O)(C(=O)CO)C[C@@H]3O[C@H]1C[C@H](N)[C@H](O)[C@H](C)O1,2.17 µM (active) and 6.68 µM (active),15.5 µM (active),6.85 µM (active) and 6.68 µM (active),2.17 µM (active) and 5.96 µM (active),137 nM (active) and 1.06 µM (active),inactive,inactive,216 nM (active) and 596 nM (active),inactive,5.49 µM (active) and 10.7 µM (active),inactive,-2.08% (inactive) and 0.0204% (inactive),inactive and 1.69 µM (active),inactive,–,–,–,–,–,–
CCCCOCCOCCOCCO,inactive,inactive,–,inactive,inactive,inactive,inactive,inactive,inactive,inactive,inactive,2.27% (inactive),inactive,inactive,inactive,inactive,inactive,inactive,-1.73% (inactive),inactive
Cc1ccc(C(=O)c2cc(O)c(O)c([N+](=O)[O-])c2)cc1,43.3 µM (active),63.3 µM (active) and 34.7 µM (active),43.3 µM (active),–,inactive,–,30.6 µM (active),inactive,inactive,inactive,30.6 µM (active) and 26.6 µM (active),-49.4% (inactive),inactive,inactive,43.3 µM (active) and inactive,–,inactive,inactive,-70.9% (inactive),inactive
CC(C)OC(=O)C(C)(C)Oc1ccc(C(=O)c2ccc(Cl)cc2)cc1,inactive,34.7 µM (active),–,inactive,inactive,54.5 µM (active) and 26.6 µM (active),–,–,inactive,inactive,–,–,inactive,inactive,inactive,inactive,–,50.5 µM (active),–,–
OCCO,inactive,inactive,–,inactive,inactive,inactive,–,–,inactive,inactive,–,–,inactive,inactive,inactive,inactive,inactive,inactive,–,–
O=C=Nc1ccc(Cc2ccc(N=C=O)cc2)cc1,inactive,inactive,inactive,inactive,–,–,inactive,inactive,inactive,inactive,inactive,2.14% (inactive),inactive,inactive,inactive,inactive,–,inactive,-19.6% (inactive),–
COc1ccc(C(=O)CC(=O)c2ccc(C(C)(C)C)cc2)cc1,inactive,13.6 µM (active) and inactive,–,inactive,inactive,inactive,–,–,inactive,inactive,–,–,inactive,inactive,inactive,inactive,inactive,–,–,–
COC(=O)c1ccccc1,inactive,inactive,inactive,inactive,–,–,–,–,inactive,inactive,–,–,inactive,inactive,–,inactive,inactive,inactive,–,inactive and 11 µM (active)
COC(=O)CCC(=O)OC,inactive,inactive,–,inactive,inactive,inactive,inactive,inactive,inactive,inactive,inactive,–,inactive,inactive,–,inactive,inactive,inactive,8.82% (inactive) and 7.51% (inactive),inactive
CCOCCOCCO,inactive,inactive,inactive,inactive,–,–,inactive,inactive,inactive,inactive,inactive,–,inactive,inactive,inactive,inactive,inactive,–,-1.39% (inactive) and 2.46% (inactive),inactive
CCCCC(CC)COC(=O)c1ccc(N(C)C)cc1 (centres undefined),inactive,inactive,inactive,inactive,inactive,24.5 µM (active) and inactive,–,–,inactive,inactive,–,–,inactive,inactive,–,inactive,inactive,inactive,–,inactive
CC(=O)c1ccccn1,inactive,inactive,–,inactive,inactive,inactive,–,–,inactive,inactive,–,–,inactive,inactive,inactive,inactive,inactive,inactive,–,inactive
COC(=O)C1=C(C)NC(C)=C(C(=O)OCCN(C)Cc2ccccc2)C1c1cccc([N+](=O)[O-])c1 (centres undefined),27.1 µM (active) and 23.7 µM (active),inactive,–,43 µM (active) and 23.7 µM (active),inactive,inactive,–,–,30.5 µM (active),inactive,–,–,24.4 µM (active) and 10.7 µM (active),inactive,30.5 µM (active) and 26.6 µM (active),inactive,–,–,–,–
c1ccc2cc(Nc3ccc(Nc4ccc5ccccc5c4)cc3)ccc2c1,inactive,inactive,inactive,inactive,inactive,inactive,inactive,inactive,–,inactive,inactive,–,inactive,inactive,–,inactive,inactive,inactive,1.47% (inactive) and 5.2% (inactive),inactive
